Compound activity (PubChem BioAssay)
PLK1 PBD inh: blocks phosphopeptide binding to human PLK1 polo-box domain | Plk1 PBD binding of FITC phosphopeptide, fluorescence polarization | Potency, µM, for inactives: max response, negative = inhibition, most hits filed as inhibitors | 360,000 compounds, 2.8% hits | P53350 | AID 720504; also: potency is read from the fitted curve at half-maximal effect; series mostly up to about 57 µM; % is scaled to controls: 0 for no effect and ±100 for the full control effect; nearly all actives have a fitted effect of over 65% in size
HP1b binding inh: inhibitors of HP1-beta chromodomain binding to methylated histone tails | Potency, µM (doses to about 114 µM), inactives show at the top dose activity change, negative = inhibition, most hits filed as inhibitors | AlphaScreen HP1-beta / biotin-H3K9me3 peptide binding | AID 540317 | 390,000 compounds, 0.56% hits | P83916; also: potency is read from the fitted curve at half-maximal effect; nearly all actives have a fitted effect of over 70% in size
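HP1-beta protein (50 nM final) preincubated 30 min at room temperature with biotinylated H3(1-18)K9me3 peptide (50 nM) in PBS pH 7.4, 0.01% Tween-20, then compound added for 30 min. AlphaScreen streptavidin donor/nickel chelate acceptor beads (10 ug/mL final), 30 min dark, luminescence read.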
JMJD2A Tudor inh: inhibitors of human JMJD2A Tudor domain. O75164. AlphaScreen JMJD2A-Tudor / H3K4me3 peptide binding. Potency, µM (highest dose often 114 µM), without a hit: top-dose activity change, negative = inhibition, most hits filed as inhibitors. 390,000 compounds, 4.4% hits. AID 504339; also: potency is read from the fitted curve at half-maximal effect; % is scaled to controls: 0 for no effect and ±100 for the full control effect; nearly all actives have a fitted effect of over 50% in size
BAZ2B block: BAZ2B (human) inhibition; Q9UIF8; AlphaScreen BAZ2B-H3K14Ac peptide displacement; Potency, µM (series often up to 114 µM), inactives show top-dose activity change, negative = inhibition, hits mostly inhibitors; 360,000 compounds, 4.4% hits; AID 504333; also: potency is read from the fitted curve at half-maximal effect; % is scaled to controls: 0 for no effect and ±100 for the full control effect; nearly all actives have a fitted effect of over 60% in size
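Inhibition is scored as reduced AlphaScreen emission. The BAZ2B/b-H3(5-23)K14Ac complex (50 nM each) in PBS pH 7.4, 0.01% Tween-20 meets compound (up to 110 uM) for 30 min at RT before bead addition.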
PI5P4K alpha inh: PI5P4K alpha (human) kinase inhibition; 330,000 compounds, 1.2% hits; P48426; max response, %; PI5P4Kalpha enzyme, ADP-Glo luminescence, 60 min; hits give low values; active = max response of -50% or lower; inconclusive = between -30% and -50%; inactive = -30% or higher; also: value at the top dose of about 77 µM; % is scaled to controls: 0 for no effect and ±100 for the full control effect
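Enzyme plus substrate dispensed, test compounds pinned in, then ATP (5 microM final) added. After 60 min at RT, ADP-Glo reagent 1 for 45 min and reagent 2 for 30 min preceded luminescence imaging.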
KAT2A inh: blocks human GCN5L2 histone acetyltransferase | Q92830 | GCN5L2 HAT assay, ThioGlo1 CoA-SH fluorescence | Potency, µM (doses to about 58.9 µM), without a hit: at the top dose activity change, negative = inhibition, most hits filed as inhibitors | 390,000 compounds, 0.21% hits; also: potency is read from the fitted curve at half-maximal effect; % is scaled to controls: 0 for no effect and ±100 for the full control effect
Target sequence (Q92830 whole entry, looked up): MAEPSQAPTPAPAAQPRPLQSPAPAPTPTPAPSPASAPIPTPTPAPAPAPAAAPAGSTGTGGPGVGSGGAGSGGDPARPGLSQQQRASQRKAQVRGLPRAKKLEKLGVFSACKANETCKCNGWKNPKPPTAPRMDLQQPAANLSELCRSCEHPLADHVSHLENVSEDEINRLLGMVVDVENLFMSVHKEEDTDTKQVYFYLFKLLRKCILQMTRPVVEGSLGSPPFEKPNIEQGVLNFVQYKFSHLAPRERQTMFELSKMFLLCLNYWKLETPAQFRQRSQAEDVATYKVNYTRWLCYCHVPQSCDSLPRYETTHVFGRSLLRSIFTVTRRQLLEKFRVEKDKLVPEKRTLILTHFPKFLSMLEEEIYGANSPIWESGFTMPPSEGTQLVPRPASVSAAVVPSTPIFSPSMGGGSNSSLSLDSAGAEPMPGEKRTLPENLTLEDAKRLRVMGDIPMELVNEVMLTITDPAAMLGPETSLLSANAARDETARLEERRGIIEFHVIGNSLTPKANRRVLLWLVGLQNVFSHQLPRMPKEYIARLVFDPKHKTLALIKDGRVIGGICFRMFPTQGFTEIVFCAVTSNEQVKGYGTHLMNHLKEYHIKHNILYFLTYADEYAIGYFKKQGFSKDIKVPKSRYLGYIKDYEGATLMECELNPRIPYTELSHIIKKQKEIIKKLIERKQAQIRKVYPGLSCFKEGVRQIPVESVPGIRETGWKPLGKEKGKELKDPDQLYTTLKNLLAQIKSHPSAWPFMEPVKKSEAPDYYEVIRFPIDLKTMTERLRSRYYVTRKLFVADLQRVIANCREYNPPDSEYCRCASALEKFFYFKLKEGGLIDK
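Enzyme at 20nM final was mixed with library compounds for 15 min at room temperature. Peptide H3(1-25) at 75uM, acetyl-CoA at 70uM and ThioGlo1 at 50uM were then added. Plates were read immediately and after 20 min (Ex340nm/Em540nm).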
The depositor's hits bear a star; ? = inconclusive; / = not tested or not shown; ! = not active in a repeat; [ ] = remark or other dose. Most compounds without a hit are left out; they make up all but 7% or so of the library. Unless noted, calls follow the shape of the dose curve; as a rule, active = well fitted curve in the direction sought with a large enough effect; inconclusive = small, poorly fitted or top-dose-only effect, or another doubt; inactive = no such curve, though single readings can be large; an effect the other way counts as inactive or inconclusive.

SMILES | PLK1 PBD inh | HP1b binding inh | JMJD2A Tudor inh | BAZ2B block | PI5P4K alpha inh | KAT2A inh
Cc1ccc(-c2nc3ccc(C(=O)O)cc3nc2-c2ccc(C)cc2)cc1 | 30µM* | 1% | -28% | ? | / | -10%
COc1cc(NC(=O)C/C(C)=N/NC(=O)C(=O)NCCO)c(OC)cc1Cl | 27µM* | 2% | ? | -4% | 9 | -5%
CCc1ccc(NC(=O)C(CC)n2c(=O)c(C(F)(F)F)nc3ccccc32)cc1 (stereo unspecified) | / | 32% | 3% | 2% | / | -12%
CC(C)c1ccc(-c2nc3c([nH]2)c(=O)n(C)c(=O)n3C)cc1 | -4% | 31% | -8% | 11% | -13 | 2%
CCOC(=O)N1CCN(C(=O)CN2C(=O)NC(C)(c3ccc4ccccc4c3)C2=O)CC1 (stereo unspecified) | -8% | 14% | -10% | 8% | 5 | -1%
Cc1cccc(NC(=O)NCCN2CCN(c3ccccc3)CC2)c1C | -5% | 9% | -26% | -22% | -1 | -7%
Cc1ccc(NC(=O)CNNC(=O)c2cccc([N+](=O)[O-])c2)cc1[N+](=O)[O-] | -11% | -8% | -14% | / | 1 | 0%
Nc1c(N=O)c(=O)[nH]c(=O)n1-c1ccccc1 | 5% | -17% | 50µM* | / | -5 | /
CCOc1ccc(N(C)Cc2cc(=O)oc3ccc(OCC)cc23)cc1 | -14% | -37% | ? | 18µM* | 5 | 0%
CCN(CC)c1ccc(C(=S)N2CCN(c3ccccc3)CC2)cc1 | 13µM* | ? | -17%[11.4 µM] | 10µM* | 7 | 0%
C#CCOCCOCCOCCNc1nc(N2CCN(C(=O)CCCCCCCCCCNC(=O)[C@@H](CCC(=O)O)n3cc(CCCCCN)nn3)CC2)nc(N2CCN(C(=O)CCCCCCCCCCNC(=O)[C@H](CO)n3cc(CCCCCN)nn3)CC2)n1 | -8% | -12% | ? | -38% | -54* | -2%
O=C(O)CS(=O)(=O)CC(=O)O | -9% | 6% | ? | 79µM* | 0 | -7%
Cc1ccc(S(=O)(=O)N2CCOCC2)cc1NC(=O)CSc1ncccn1 | -9% | 8% | -7% | 7% | -1 | 0%
O=C(NCCCO)Nc1ccc2nc(-c3ccco3)c(-c3ccco3)nc2c1 | / | / | / | 3.5µM* | / | 16µM*
O=[N+]([O-])c1cc(-c2nc(-c3ccccc3)no2)ccc1NC1CCCCC1 | / | 15% | -25% | ? | / | -7%
CCOc1ccc(CCNC(=O)c2sc3nc4n(c(=O)c3c2C)CCCC4)cc1OCC | / | 71% | -14% | 56µM* | / | -20%
CCCCn1cnc2c(=S)nc(N)[nH]c21 | -8% | -13% | 11µM* | ? | -8 | -3%
Cc1c(C(=O)Nc2ccc(N3CCOCC3)cc2)oc2ccccc12 | -1% | 1% | 56µM* | 3% | -1 | -12%
CN1CCN(C(=O)CN(C2CCCCC2)S(=O)(=O)c2ccc(Br)cc2)CC1 | 0% | 11% | -1% | -3% | -5 | -2%
COC(=O)C1CCN(C(=O)CCCOc2ccccc2)CC1 | ? | -6% | -26%[57.1 µM] | 0% | 2 | -1%
Cc1cc(-n2c(C)cc(C(=S)N3CCOCC3)c2C)ccc1Br | ? | ? | ? | 45µM* | -10 | -2%
COC(=O)c1cccc(-n2c(CCC(=O)O)ccc2-c2cccs2)c1 | ? | 16% | -11%[11.4 µM] | 71µM*! | 0 | ?
CCn1c(C)cc(/C=C2/NC(=O)N(Cc3ccccc3F)C2=O)c1C | -16% | 17% | ? | -36% | -2 | -2%
Cc1occc(=O)c1OCc1c(F)cccc1Cl | 21µM* | -14% | -16% | -2% | -27 | -3%
CC(=O)Nc1ncc(Sc2ccc([N+](=O)[O-])cc2)s1 | -11% | 28% | -10% | / | 1 | /
O=C(Nc1ccccc1N1CCCC1)c1cccc(-c2cc3ccccc3oc2=O)c1 | -17% | -21% | ? | ? | -14 | -9%
